# TEAD-YAP inh: TEAD-YAP interaction inhibition, primary screen, TEAD-YAP interaction inhibitor project, luminescence, HEK-TIYL cells; TEAD-Gal4/YAP UAS-luciferase luminescence; inhibition, % at 9.12 µM; actives 1.4% (n = 640,000); AID 1259422, 2018; in the data active = inhibition above about 32%;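 note: 0% = median of test compound wells and 100% = reference inhibitor wells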
# FBW7 activator: FBW7 E3 ligase activators, primary screen, biochemical, AlphaScreen, human; F-box/WD repeat-containing protein 7 (Homo sapiens), Q969H0; actives 0.13% (n = 650,000); AID 1259310, 2017; AlphaScreen FBW7–phospho-cyclin E peptide binding, activator screen; normalized activity (activation), % at 26.1 µM; in the data active = normalized activity above about 1.9%;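 note: purified mutant Fbw7 with reduced substrate affinity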
# GPR151 ag: activators of human GPR151, primary screen, cell-based, PathHunter beta-arrestin, luminescence | PathHunter beta-arrestin GPR151 cells | activation, % at 11.2 µM | actives 1% (n = 650,000) | G-protein coupled receptor 151 (Homo sapiens), Q8TDV0; in the data active = activation above about 4.9%;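 note: 0% = median of compound wells and 100% = cells with positive control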
# MITF primary: MITF inhibitors, primary screen, biochemical, AlphaScreen, human. Microphthalmia-associated transcription factor (Homo sapiens), O75030. AlphaScreen MITF homodimerization, bead proximity signal. inhibition, % at 2.6 µM. actives 0.91% (n = 650,000); in the data active = inhibition above about 50%;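 note: 0% = vehicle wells with protein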
# Target sequence (O75030 whole entry, looked up): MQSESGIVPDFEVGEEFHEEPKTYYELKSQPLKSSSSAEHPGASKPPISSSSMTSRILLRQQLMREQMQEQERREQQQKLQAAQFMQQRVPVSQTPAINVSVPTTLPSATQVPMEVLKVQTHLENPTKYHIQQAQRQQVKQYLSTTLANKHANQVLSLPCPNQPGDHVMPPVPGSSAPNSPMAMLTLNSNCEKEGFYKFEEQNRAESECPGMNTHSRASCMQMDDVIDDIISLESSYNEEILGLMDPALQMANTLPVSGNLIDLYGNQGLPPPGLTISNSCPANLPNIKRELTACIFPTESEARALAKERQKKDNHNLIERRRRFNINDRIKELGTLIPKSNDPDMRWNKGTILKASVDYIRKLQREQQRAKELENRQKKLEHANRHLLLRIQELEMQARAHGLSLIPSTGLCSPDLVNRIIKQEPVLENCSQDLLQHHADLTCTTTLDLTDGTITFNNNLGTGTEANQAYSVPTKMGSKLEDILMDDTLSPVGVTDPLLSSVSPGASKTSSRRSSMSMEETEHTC
# GPR151 confirm: GPR151 activators, triplicate retest, confirmation, cell-based, PathHunter beta-arrestin, luminescence. shares compounds with GPR151 ag. GPR151 PathHunter beta-arrestin cells, 90 min; % of EA-reagent control over plate median. activation, % at 11.2 µM. 6,700 tested, under 10 active. AID 1508609, 2020;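 active = mean percent activation across replicates above the confirmation screen cutoff of 4.91%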
# GPR119 ag: GPR119 activators in beta-arrestin cells, counter-screen for GPR151 activator project, cell-based, PathHunter beta-arrestin, luminescence, triplicate; shares compounds with GPR151 ag; 90 min; 0 = compound-well median, 100 = enzyme-acceptor control; activation, % at 11.2 µM; actives 0.3% (n = 6,700);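 active = mean percent activation in the counterscreen above 29.09%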;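 note: counterscreen on off-target GPR119 to flag nonselective hits from the GPR151 activator screen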
# * hit, by the source's call; . = no result given; ! = repeats disagree. Shown are actives, neighbours in structure and some others; about 3.5% of the full set was active somewhere.
SMILES,TEAD-YAP inh,FBW7 activator,GPR151 ag,MITF primary,GPR151 confirm,GPR119 ag
CCCNc1ccnc(Nc2ccc(-n3ccnc3)cc2)n1,-26,0,0,-6,.,.
NS(=O)(=O)c1ccc(CCNC(=O)c2cc(-c3ccccc3)nc3ccccc23)cc1,3,0,6.2*,-16,1,2
COCCCNC(=O)CCCc1ccc(OC)c(C)c1,8,0,13*,0,0,-6
CC(C)c1[nH]nc2c1C(C(C)C)C(C#N)=C(N)O2 (stereo not given),0,0,8.3*,3,1,-6
CC1=C(C(=O)Nc2ccc(Br)cn2)C(c2ccc(Cl)c([N+](=O)[O-])c2)C2=C(CC(C)(C)CC2=O)N1 (stereo not given),-5,0,1,1,.,.
Cc1c(NC(=O)c2ccc(C#N)cc2F)cccc1-c1nc2ncccc2o1,-6,0,1,3,.,.
O=c1c2cnn(-c3ccccc3)c2ncn1C/C=C/c1ccccc1,1,0,8.3*,3,0,2
CNS(=O)(=O)c1ccc(NC(=O)/C=C/c2ccco2)cc1,-9,0,0,-3,.,.
C=CCNC(=O)COc1c(C)cc(Br)cc1C,1,0,12*,-10,0,2
CCCc1ccc(OCC(=O)Nc2ccccc2C(C)C)cc1,-4,0,0,3,.,.
CCOc1cc(C=C2C(=O)NC(=O)NC2=O)cc(Br)c1O,1,0,0,7,.,.
CC1(C)C(=O)OC(c2ccccc2F)C2(CCCCC2)C1=O (stereo not given),1,0,5.3*,4,0,-5
COc1cc(C2CC(=O)c3c(ccc4ccccc34)N2)ccc1O (stereo not given),8,0,0,-7,.,.
COC(=O)Cn1c2cc(OC)c(OC)cc2c2nc(=O)cc(C)n21,7,0,8.8*,9,0,3
CNC(=O)/C(=C/c1cccc([N+](=O)[O-])c1)NC(=O)c1ccc(C(C)(C)C)cc1,1,0,6.0*,3,0,-3
O=C(COc1ccc(Br)cc1)Nc1ncc(Cc2ccc(F)cc2)s1,6,0,6.2*,5,0,11
O=C([C@@H]1C[C@H](Sc2ccc(F)cc2)CN1C1Cc2ccccc2C1)N1CCOCC1,-2,0,-1,-3,.,.
Cc1ccc(OCC(=O)Nc2ccc(Cc3ccncc3)cc2)cc1,-5,0,0,15,.,.
O=C1CN(S(=O)(=O)c2ccc3ccccc3c2)c2ccccc2N1,2,0,0,6,.,.
Cc1ccccc1N(C)C(=O)Cc1c(C(=O)O)[nH]c2ccccc12,9,0,5.5*,38,0,-9
COc1ccc(NC(=O)C2CC3CCCN3C23C(=O)N(C)c2ccccc23)cc1OC (stereo not given),-3,0,5.2*,4,1,5
Cc1ccc(C)c(OCC(=O)Nc2nccs2)c1,-14,0,-2,12,.,.
COc1ccccc1CNC(=O)c1sc2nc(C)nc(N3CCCCC3)c2c1C,-8,0,5.2*,5,0,1
CCOC(=O)CCCN1C(=O)/C(=C/c2cccs2)SC1=S,-4,0,1,1,.,.
Cc1ccc(CNC(=O)CC(C)S(=O)(=O)c2cc3c(cc2C)NC(=O)CO3)cc1 (stereo not given),-2,0,5.3*,-11,1,5
SMILES,TEAD-YAP inh,FBW7 activator,GPR151 ag,MITF primary,GPR151 confirm,GPR119 ag
Cc1c(NC(=O)Nc2cccc(Cl)c2)cccc1[N+](=O)[O-],-11,0,1,27,.,.
CCc1ccccc1NC(=O)CN(Cc1ccc(Br)cc1)S(=O)(=O)c1ccccc1,3,0,-1,0,.,.
Nc1nonc1C(=O)N/N=C\c1ccc(O)c(O)c1,2,0,-5,-5,.,.
COC(=O)C(NC(=O)c1cccs1)C12CC3CC(CC(C3)C1)C2 (stereo not given),-4,0,5.1*,3,0,-7
COc1ccc(CCN2C(=O)c3ccc(Oc4ccc(Nc5ncnc6ccccc56)cc4)cc3C2=O)cc1OC,97*,0,6.6*,18,3,26
CCC(C)c1ccccc1OCCOc1ccc(/C=C2/C(=N)N3N=C(C(F)(F)F)SC3=NC2=O)cc1 (stereo not given),-1,0,0,4,.,.
Cc1ccc(N2C(=O)c3cccc4c(Cl)ccc(c34)C2=O)cc1,2,0,0,-2,.,.
Cc1cc(NCc2ccccc2)n2ncnc2n1,3,0,1,12,.,.
CC(C)(C)CC(=O)Nc1ccccc1[N+](=O)[O-],-6,0,7.0*,1,0,4
CC(C)n1cnc2c(Nc3ccc4c(c3)OCO4)nc(Nc3ccccc3)nc21,5,0,0,12,.,.
CN1CCN(CC(=O)N2c3ccccc3Sc3ccccc32)CC1,3,0,2,1,.,.
CCCC(=O)Nc1sc(C)c(CC)c1C(=O)OCC,8,0,13*,-4,0,-8
CCCc1cc2c(=O)c(-c3nc4ccccc4s3)coc2cc1OC(C)=O,-8,0,-1,0,.,.
Cc1nc2sc3c(c2c(=O)n1-n1cccc1)CCCC3,-3,0,5.9*,7,0,8
CCn1c(SCC(=O)NC(=O)Nc2ccc3c(c2)OCCO3)nnc1-c1cccs1,-4,0,0,-1,.,.
CCOc1ccc(Nc2nc(NCc3ccco3)c3ccccc3n2)cc1,49*,0,5.1*,-3,0,11
CC1(C)CC(=O)C(C=NCCc2cccc(Cl)c2)=C(O)C1,21,0,5.4*,6,-1,-16
O=C(CC(O)(c1ccccc1)C(F)(F)C(F)F)c1ccccc1O (stereo not given),-3,0,3,15,.,.
COc1ccc(OCC(=O)N2CCN(C(=O)c3ccccc3)CC2)cc1,-3,0,8.4*,9,0,10
CCN(CC)C(=O)C1CCCN(c2nc(NC3CC3)c3ncn(-c4ccsc4)c3n2)C1 (stereo not given),9,0,-1,10,.,.
CC(=O)Nc1nnc(SCc2cc(=O)c(OC(=O)c3ccccc3[N+](=O)[O-])co2)s1,6,0,6.4*,12,0,1
CC(C)(C)NS(=O)(=O)c1ccc(F)cc1,-2,0,1,-5,.,.
NCC(=O)NCC(=O)OCc1ccccc1,6,0,7.5*,-3,1,7

# Screening results deposited in PubChem BioAssay by The Scripps Research Institute Molecular Screening Center.
